Bioassay records from PubChem.
MsrA inh: bovine MsrA enzyme inhibitors, primary screen, biochemical, absorbance, HTS; Methionine sulfoxide reductase A (Bos taurus); purified bovine MsrA, absorbance read-out; inhibition, % at 15.5 µM; 0.75% of 360,000 active; in the data active means inhibition above about 4.5%;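 further: 0% = vehicle wells with enzyme and 100% = reference inhibitor wells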
DAGLB inhibitor: DAGLB lipase inhibitors, primary screen, biochemical, fluorescence, HTS. Diacylglycerol lipase-beta (Homo sapiens), Q8NCG7. HEK293T DAGLB membrane lysate, EnzChek fluorogenic substrate. inhibition, % at 5.17 µM. 0.059% of 340,000 active; in the data active means inhibition above about 34%;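 further: 0% = enzyme with vehicle and 100% = wells lacking enzyme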
Target sequence (Q8NCG7 whole entry, looked up): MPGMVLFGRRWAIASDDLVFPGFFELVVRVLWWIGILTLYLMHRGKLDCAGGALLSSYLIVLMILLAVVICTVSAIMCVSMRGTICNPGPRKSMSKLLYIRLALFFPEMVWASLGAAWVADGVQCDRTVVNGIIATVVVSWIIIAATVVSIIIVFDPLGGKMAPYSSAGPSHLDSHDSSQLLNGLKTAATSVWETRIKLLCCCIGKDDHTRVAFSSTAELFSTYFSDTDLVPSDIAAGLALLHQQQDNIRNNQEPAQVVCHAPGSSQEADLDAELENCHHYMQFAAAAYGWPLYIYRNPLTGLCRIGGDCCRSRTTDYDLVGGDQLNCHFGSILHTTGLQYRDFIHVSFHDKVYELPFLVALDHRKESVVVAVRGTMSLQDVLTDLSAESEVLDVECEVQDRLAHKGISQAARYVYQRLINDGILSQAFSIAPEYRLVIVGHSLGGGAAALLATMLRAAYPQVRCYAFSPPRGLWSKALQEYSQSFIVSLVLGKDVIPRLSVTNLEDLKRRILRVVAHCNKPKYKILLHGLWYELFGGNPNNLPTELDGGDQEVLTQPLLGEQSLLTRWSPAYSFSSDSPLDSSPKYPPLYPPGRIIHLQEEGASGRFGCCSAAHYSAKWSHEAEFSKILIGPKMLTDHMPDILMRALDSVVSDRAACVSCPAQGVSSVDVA
rCAG binder: binders of r(CAG) RNA repeats, primary screen, biochemical, fluorescence | r(CAG) RNA repeat, TO-PRO-1 dye displacement fluorescence | inhibition, % at 3 µM | 1.3% of 370,000 active | AID 651821, 2012;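 active means inhibition above the plate cutoff, the mean of all test compounds on that plate plus 3 SD, cut at about 35% in these data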;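 further: 0% = DMSO alone and 100% = 100 µM mitoxantrone as full dye displacement; higher means more dye released from RNA so lower well fluorescence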
NadD block: inhibitors of S. aureus NadD, primary screen, biochemical, colorimetric, uHTS; Nicotinate-nucleotide adenylyltransferase NadD (Staphylococcus aureus N315); inhibition, % at 20 µM; purified NadD enzyme, colorimetric absorbance read-out; 0.78% of 360,000 active; AID 602399, 2012; in the data active means inhibition above about 26%
bovine MsrA act: bovine MsrA enzyme activators, primary screen, biochemical, absorbance, HTS; Methionine sulfoxide reductase A (Bos taurus); purified bovine MsrA, absorbance read-out; activation, % at 10.6 µM; 0.3% of 360,000 active; in the data active means activation above about 7.5%;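 further: 0% = vehicle and 100% = reference activator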
DSG3 Ab inh: inhibitors of pemphigus antibody binding to DSG3, primary screen, biochemical, bead-based, flow cytometry, scFv-GFP. Desmoglein-3 (Homo sapiens), P32926. DSG3-coupled beads, scFv-anti-DSG3-GFP binding; active compounds read low. binding (percent of control), % at 10 µM. 0.48% of 310,000 active;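 active means binding more than 3 SD below its plate's average and above zero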;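 further: hits lower antibody fragment binding to DSG3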
rCAG binder conf: small molecules binding CAG repeat RNA – biochemical, fluorescence, confirmation | inhibition, % at 3 µM | shares compounds with rCAG binder | AID 652065, 2013 | r(CAG) RNA repeat, TO-PRO-1 dye displacement fluorescence | 70% of 4,300 active;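 active means inhibition above a per-plate cutoff, the mean inhibition of sample wells plus 3 SD, cut at about 35% in these data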;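 further: loss of TO-PRO-1 fluorescence as compound displaces dye from 1x1 AA loop RNA; 0% = DMSO only wells and 100% = 100 µM mitoxantrone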
DNA CAG counter: displacement of TO-PRO-1 from CAG DNA duplex, counter-screen for rCAG RNA repeat binder project, biochemical, fluorescence, TO-PRO-1 dye, d(CAG) DNA oligo; shares compounds with rCAG binder; d(CAG) DNA oligo TO-PRO-1 dye displacement; inhibition, % at 3 µM; 94% of 4,300 active; AID 652068, 2013;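 active means inhibition above its plate's cutoff, the mean test-well inhibition plus 3 SD, cut at about 4.8% in these data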;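 further: 0% = DNA dye mix with DMSO and 100% = 100 µM mitoxantrone; hits displace the dye from DNA and so lower well fluorescence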
An asterisk follows results filed as active; · = no result given. Most compounds without a hit are left out; they make up all but 3.2% or so of the library.

SMILES | MsrA inh | DAGLB inhibitor | rCAG binder | NadD block | bovine MsrA act | DSG3 Ab inh | rCAG binder conf | DNA CAG counter
CCOC(=O)c1c(NC(=O)/C=C/C(=O)O)sc(C)c1-c1ccc(C)c(C)c1 | 1 | 16 | 53* | 6 | -18 | 87 | 53* | 17*
C[C@@H]1CN([C@H](C)CO)S(=O)(=O)c2ccc(Br)cc2O[C@H]1CN(C)C(=O)C1CC1 | -1 | 0 | 1 | 3 | 1 | 113 | · | ·
Cc1ccc(N=Nc2c(N)n[nH]c2N)cc1 | 3 | 2 | 4 | -1 | -4 | 88 | · | ·
O=Nc1c(O)ccc2cc(S(=O)(=O)O)ccc12 | · | -1 | · | 0 | -4 | 108 | · | ·
O=C(N/N=C\c1cc([N+](=O)[O-])ccc1N1CCCC1)c1ccccn1 | -1 | -1 | -3 | 6 | -7 | 110 | · | ·
CCOC(=O)c1c(-c2ccc(OC)cc2)csc1NC(=O)CSc1ccccc1 | 0 | -12 | 7 | 19 | -4 | · | · | ·
CC(=O)c1cccc(-c2ccnc3c2CC(C(=O)Nc2ccc(Cl)c(C(F)(F)F)c2)O3)c1 (stereo unspecified) | -1 | · | 6 | 9 | -1 | · | · | ·
COc1ccc(/C=C2\SC(=S)N(NS(=O)(=O)c3ccc(C)cc3)C2=O)c(OC)c1 | 0 | 23 | 87* | 14 | -2 | 111 | 85* | 58*
CCOc1ccc(-n2c(=S)sc3c(=O)[nH]c(SCC(=O)NCc4ccco4)nc32)cc1 | 2 | 3 | 47* | 10 | 0 | 101 | 41* | 12*
CCC1=NN2C(=N)/C(=C/c3ccc(OS(=O)(=O)c4ccc(C)cc4)c(OC)c3)C(=O)N=C2S1 | -1 | 5 | 19 | 29 | -1 | 96 | · | ·
Cc1ccc(S(=O)(=O)/N=C2\C=C(NS(=O)(=O)c3ccccc3)C(=O)c3ccccc32)c(C)c1 | -1 | 19 | 54* | 32* | -8 | 99 | 86* | 58*
CCc1ccc(N2C(=O)Cc3c2nc(N)c(C#N)c3N)cc1 | 3 | 6 | 16 | 7 | -6 | 104 | · | ·
NC(c1ccccc1)c1csc(NC(=O)Nc2cccc(Cl)c2)n1 (stereo unspecified) | 0 | · | 48* | 1 | 0 | · | 37* | 17*
Nc1c(C(=O)Nc2ccccc2F)sc2nc(-c3ccco3)ccc12 | 1 | 5 | 55* | 13 | -4 | 90 | 73* | 35*
O=C(NCc1cccc(Cl)c1)c1ccc(S(=O)(=O)Nc2cccc(C(F)(F)F)c2)cc1 | 0 | 1 | 42* | -6 | 6 | 128 | 45* | 9.1*
Cc1ccc(S(=O)(=O)NC(=O)C2(C)CCN2C(=O)CCc2ccc(Cl)cc2Cl)cc1 (stereo unspecified) | -1 | · | 51* | 4 | -1 | · | 34 | 6.0*
Cc1cc(C)c(C)c(S(=O)(=O)Nc2cccc(S(=O)(=O)Nc3ccccc3C(=O)O)c2)c1C | 1 | 3 | 78* | 2 | -7 | 89 | 73* | 38*
CN(C)c1ccc(C(=O)/C=C/c2ccco2)cc1 | 2 | 1 | 14 | 5 | -7 | 79 | · | ·
O=C(CCl)NC1CCCCN(Cc2ccc(OC(F)(F)F)cc2)C1=O (stereo unspecified) | · | · | 1 | · | · | · | · | ·
COC(=O)[C@]12C[C@H](CC(=O)N3CCN(C(=O)C4CC4)CC3)C(=O)N(Cc3ccco3)C1=C[C@H](COCc1ccccc1)O[C@@H]2C | · | · | 4 | · | · | · | · | ·
COCCN(CCOC)Cc1c(O)ccc2c1O/C(=C\c1ccc(C)o1)C2=O | 3 | -13 | 36* | 1 | -2 | 94 | 0 | -1
O=C(C1CCC1)N1CCc2cc(S(=O)(=O)N3CCCC3)ccc21 | · | · | 1 | · | · | · | · | ·
O=C(COC(=O)c1ccc(NS(=O)(=O)c2cccs2)cc1O)NCc1ccccc1 | 1 | 0 | 38* | 0 | -4 | · | 25 | 6.4*
O=C(Nc1nc(-c2cccnc2)cs1)c1cccc([N+](=O)[O-])c1 | 0 | 1 | 2 | 11 | -2 | 100 | · | ·
O=[N+]([O-])c1ccc(NN=CC2CCCCCC2)c([N+](=O)[O-])c1 | 0 | · | 3 | 12 | -3 | · | · | ·
SMILES | MsrA inh | DAGLB inhibitor | rCAG binder | NadD block | bovine MsrA act | DSG3 Ab inh | rCAG binder conf | DNA CAG counter
COc1cc(/C=N/Nc2ccc(Cl)c(C(=O)O)c2)ccc1OC(=O)c1ccc(F)cc1 | 0 | 4 | 9 | 18 | -1 | 98 | · | ·
CS(=O)(=O)c1ccc2nc(NC(=O)c3cccc(NS(=O)(=O)c4ccc(F)c(F)c4)c3)sc2c1 | 1 | 6 | 59* | 18 | -2 | · | 60* | 25*
CCOC(=O)c1cc(C(=O)c2cc(F)ccc2O)coc1=N | 4 | -3 | -1 | 2 | -4 | 93 | · | ·
Cc1ccc(C)c(/C=C/C(=O)c2ccccc(=O)c2O)c1 | 0 | 16 | 39* | 10 | -6 | 127 | 23 | 10*
NC(=O)c1ccc(Nc2nc(C(N)COCc3ccccc3)cs2)cc1 (stereo unspecified) | 2 | · | 3 | 0 | -3 | · | · | ·
C=CCNC(=S)NNc1nc2c(c(=O)[nH]1)C1(CCCC1)Cc1ccccc1-2 | 1 | 1 | 13 | 10 | -1 | 97 | · | ·
Cc1ccc(NC(=O)c2ccccc2NS(=O)(=O)c2ccc(Cl)s2)cc1 | -1 | 15 | 85* | -4 | -3 | 108 | 72* | 34*
CCOC(=O)CC[C@@]1(C(=O)OCC)C[C@@H](CC(=O)NCCCN2CCCC2=O)C(=O)N2CCCC=C21 | · | · | 0 | · | · | · | · | ·
C=C(C)Cn1c(SCC(=O)NN=Cc2c(O)ccc3ccccc23)nnc1-c1ccc(Br)cc1 | · | · | 15 | · | · | · | · | ·
CN(C)C1=C(Cl)C(=O)N(c2ccc(Cl)c(Cl)c2)C1=O | 0 | 7 | 3 | 3 | -2 | 92 | · | ·
CNc1n[nH]c(=S)s1 | -1 | -4 | -1 | -1 | 6 | 109 | · | ·
O=C(O)C(Oc1ccc2c(-c3ccccc3)cc(=O)oc2c1)c1ccccc1 (stereo unspecified) | 2 | 6 | 32 | -5 | -2 | 85 | · | ·
COc1cc(/C=C(\C#N)C(=O)Nc2ccccc2C(=O)O)cc(Cl)c1OC | 1 | 4 | 47* | 6 | -5 | 100 | 77* | 41*
